PubChem BioAssay (EPA / NIEHS)
Active and inactive are the calls of the source. How the source made its calls: active means hit-call score of the fitted dose curve at least 0.9, where 1 is the maximum; inconclusive means response in the unintended direction; inactive means score below 0.9.

What follows are compounds tested against Peroxisome proliferator-activated receptor gamma (Homo sapiens) (UniProt P37231) (assay: OT_PPARg_PPARgSRC1_1440: Odyssey Thera (OT) 24-hour Protein-Complementation Assay for Peroxisome Proliferator-activated Receptor Gamma/ SRC-1 Co-activator (AID 2283388);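 further: nuclear to cytoplasmic ratio of reconstituted Venus YFP fluorescence in fixed imaged cells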).
Sequence of Peroxisome proliferator-activated receptor gamma (Homo sapiens) (P37231 whole entry, looked up, the tested form may be a part): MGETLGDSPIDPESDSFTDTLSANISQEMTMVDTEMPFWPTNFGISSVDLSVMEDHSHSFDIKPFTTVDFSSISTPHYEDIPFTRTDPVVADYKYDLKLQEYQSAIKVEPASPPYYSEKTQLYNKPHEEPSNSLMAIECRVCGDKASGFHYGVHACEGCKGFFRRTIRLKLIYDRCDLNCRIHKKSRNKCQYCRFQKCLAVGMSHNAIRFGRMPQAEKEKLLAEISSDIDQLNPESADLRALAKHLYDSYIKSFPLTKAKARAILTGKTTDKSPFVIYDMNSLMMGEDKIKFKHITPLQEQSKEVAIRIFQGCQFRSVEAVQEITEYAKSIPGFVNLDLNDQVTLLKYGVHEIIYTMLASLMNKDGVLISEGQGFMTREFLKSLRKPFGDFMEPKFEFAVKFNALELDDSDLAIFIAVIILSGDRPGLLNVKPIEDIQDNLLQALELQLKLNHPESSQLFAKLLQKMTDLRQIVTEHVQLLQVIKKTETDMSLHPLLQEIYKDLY
Method: OT_PPARg_PPARgSRC1_1440 is a cell-based assay that uses HEK293T, a human kidney cell line, with measurements taken at 24 hours after chemical dosing in a 384-well plate.OT_PPARg_PPARgSRC1_1440 is one of one assay component(s) measured or calculated from the OT_PPARg_PPARgSRC1_1440 assay. It is designed to make measurements of protein fragment complementation, a form of binding reporter, as detected with fluorescence intensity signals by Protein-fragment Complementation technology.Data from the assay component OT_PPARg_PPARgSRC1_1440 was analyzed into 1 assay endpoint. This assay endpoint, OT_PPARg_PPARgSRC1_1440, was analyzed in the positive analysis fitting direction relative to DMSO as the negative control and baseline of activity. Using a type of binding reporter, measures of receptor for gain-of-signal activity can be used to understand the binding at the pathway-level as they relate to the gene PPARG. Furthermore, this assay endpoint can be referred to as a primary readout, because the performed assay has only produced 1 assay endpoint. To generalize the intended target to other relatable targets, this assay endpoint is annotated to the nuclear receptor intended target family, where the subfamily is non-steroidal.
The OT PPARg/SRC-1 assay assessed receptor-chemical interactions using a rapidly maturing, intensely fluorescent mutant of YFP known as Venus, rationally dissected into two separate fragments. The fragments were obtained as follows: first, fragments coding for YFP1 and YFP2 (corresponding to amino acid residues 1-158 and 159-239 of the full length YFP, respectively) were generated by oligonucleotide synthesis (Blue Heron Biotechnology), and then PCR mutagenesis was used to generate the mutant fragments IFP1 and IFP2. Fusion constructs were transfected into HEK293T cells with a (Gly4Ser)2 linker between the PPARg/SRC-1 and YFP fragment genes to facilitate complementation when interacting proteins bring fragments into close proximity. The construct is transiently transfected in HEK293T cells 48 hours prior to treatment with test compounds. Cells are seeded into optical quality 384-well poly-D-lysine coated plates in MEM alpha medium (Invitrogen) supplemented with 10 percent FBS (Gemini Bio-Products) 1 percent penicillin and 1 percent streptomycin, and grown in 37C incubator equilibrated to 5 percent CO2. Cells are allowed to adhere for 24 hours prior to treatment with compounds of interest or controls for 24 hours. Cells are fixed in 4 percent formaldehyde and stained with Draq5 (BioStatus) to identify cells and subcellular compartment boundaries prior to signal detection. 8 Images per well were acquired on an Evotec Opera at 2 wavelengths (488 and 635nm), and the ratio of fluorescence in the nucleus relative to fluorescence in the cytoplasm (N/C Ratio) in the 488nm channel was calculated for a minimum of 350 cells per image.
With `CC(C)Nc1nc(N)nc(Cl)n1` the outcome was “inactive”.
With `O=C(O)c1ccc(O)cc1` the outcome was “inactive”.
With `CCCCC(CC)COC(C)=O` (stereo not given) the outcome was “inactive”.
`O=C(CC(=O)c1ccccc1)c1ccccc1` was tested, and the outcome was “inactive”.
`CCOC(=O)C1OC1c1ccccc1` (stereo not given) was tested, and the outcome was “inactive”.
For `CN1CCOCC1`, the outcome was “inactive”.
With `CCCCCCC(CO)CCCC` (stereo not given) the outcome was “inactive”.
In the case of `Nc1ccc(N)c2c1C(=O)c1ccccc1C2=O`, the outcome was “inactive”.
In the case of `CC(C)NCC(O)COc1ccc(CC(N)=O)cc1` (stereo not given), the outcome was “inactive”.
With `OCC#CCO` the outcome was “inactive”.
`Cc1ccc(S(N)(=O)=O)cc1` was tested, and the outcome was “inactive”.
For `CCc1cc(C(C)(C)C)c(O)c(C(C)(C)C)c1`, the outcome was “inactive”.
`CCCC(C)=O` was tested, and the outcome was “inactive”.
With `CCCCCCCCCCCCN1CCCCCC1=O` the outcome was “inactive”.
For `C=C(C)C(=O)OCCOC1CC2CC1C1C=CCC21` (stereo not given), the outcome was “inactive”.
For `CC1(C)C(=O)N(Cl)C(=O)N1Br`, the outcome was “inactive”.
With `CC1CCC(C(C)C)C(O)C1` (stereo not given) the outcome was “inactive”.
In the case of `CCCCCCCCSCCO`, the outcome was “inactive”.
For `Clc1ccc(C(c2ccccc2Cl)C(Cl)Cl)cc1` (stereo not given), the outcome was “inactive”.
With `CC(=O)O[C@H]1C[C@@H]2CC[C@@]1(C)C2(C)C` the outcome was “inactive”.
`CCC(=O)O[C@@H]1C[C@H]2CC[C@]1(C)C2(C)C` was tested, and the outcome was “inactive”.
For `COC(=O)c1ccc(C)cc1C1=NC(C)(C(C)C)C(=O)N1` (stereo not given) (tested in a mixture with another compound), the outcome was “inactive”.
In the case of `O=P(O)(O)O`, the outcome was “inactive”.
With `CS(C)=O` the outcome was “inactive”.
With `ON=C1CCCCC1` the outcome was “inactive”.
`CCCCCCCCCCCCCCN(CCO)CCO` was tested, and the outcome was “inactive”.
With `OCc1cccc(Oc2ccccc2)c1` the outcome was “inactive”.
`CCOc1ccc(N=Nc2ccc(C=Cc3ccc(N=Nc4ccc(OCC)cc4)cc3S(=O)(=O)O)c(S(=O)(=O)O)c2)cc1` was tested, and the outcome was “inactive”.
With `CCNCCO` the outcome was “inactive”.
`CCOC(=O)[C@@H](C)Oc1ccc(Oc2nc3ccc(Cl)cc3o2)cc1` was tested, and the outcome was “inactive”.
For `CCc1ccc(O)cc1`, the outcome was “inactive”.
In the case of `CCCCCCC(=O)c1ccccc1`, the outcome was “inactive”.
In the case of `O=C1NC2NC(=O)NC2N1` (stereo not given), the outcome was “inactive”.
`CCCCCCCCc1ccc(S(=O)(=O)O)cc1` was tested, and the outcome was “inactive”.
`CCCCCCCCCC(=O)OC` was tested, and the outcome was “inactive”.
For `C=C[Si]1(C)O[Si](C)(C=C)O[Si](C)(C=C)O[Si](C)(C=C)O1` (stereo not given), the outcome was “inactive”.
`Nc1ccc2cc(S(=O)(=O)O)cc(O)c2c1N=Nc1ccccc1C(F)(F)F` was tested, and the outcome was “inactive”.
For `CCCCCCCC(=O)OCC(O)CO` (stereo not given), the outcome was “inactive”.
For `C=C1C[C@]23C[C@@]1(O)CC[C@H]2[C@@]12C=C[C@H](O)[C@@](C)(C(=O)O1)[C@H]2[C@@H]3C(=O)O`, the outcome was “inactive”.
With `Nc1ccccc1[N+](=O)[O-]` the outcome was “inactive”.
